Source: publication PMC9911399, “Two distinct binding modes provide the RNA-binding protein RbFox with extraordinary sequence specificity”
Residue numbers refer to the chain shown, from its start. The full ranking holds about 16,000 sequences; the median of “ka relative to ugcaugu” is about 0.0091, and the highest 2% start at about 0.032. The sample as a whole holds a higher share of the highest values than the screen did.

T1: RBFOX1 RRM (Homo sapiens, UniProt Q9NWB1 109-208)
T1 sequence: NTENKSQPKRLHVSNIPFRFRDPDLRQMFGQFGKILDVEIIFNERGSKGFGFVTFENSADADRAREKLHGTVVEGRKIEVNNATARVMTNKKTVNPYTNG

B1: GCAAACU (DNA:RNA)
RNA: GGGAGACCGGAAUUCAGAUUGUCCGCAAACUUUAAAUCCCGUCGUAGCCACCA
DNA 1: CAATCTGAATTCCGGTCTCCC
DNA 2: TGGTGGCTACGACGGGATT
B2: GGAACAC (DNA:RNA)
RNA: B1 RNA with C26G, A29C, C30A, U31C
DNA 1: CAATCTGAATTCCGGTCTCCC
DNA 2: TGGTGGCTACGACGGGATT
B3: ACCAGCA (DNA:RNA)
RNA: B1 RNA with G25A, A27C, A29G, U31A
DNA 1: CAATCTGAATTCCGGTCTCCC
DNA 2: TGGTGGCTACGACGGGATT
B4: AGCAUAA (DNA:RNA)
RNA: B1 RNA with G25A, C26G, A27C, A29U, C30A, U31A
DNA 1: CAATCTGAATTCCGGTCTCCC
DNA 2: TGGTGGCTACGACGGGATT
B5: AGCAUGA (DNA:RNA)
RNA: B1 RNA with G25A, C26G, A27C, A29U, C30G, U31A
DNA 1: CAATCTGAATTCCGGTCTCCC
DNA 2: TGGTGGCTACGACGGGATT
B6: UAGCAUC (DNA:RNA)
RNA: B1 RNA with G25U, C26A, A27G, A28C, C30U, U31C
DNA 1: CAATCTGAATTCCGGTCTCCC
DNA 2: TGGTGGCTACGACGGGATT
B7: AGCCUGC (DNA:RNA)
RNA: GGGAGACCGGAAUUCAGAUUGUCCAGCCUGCUUAAAUCCCGUCGUAGCCACCA
DNA 1: CAATCTGAATTCCGGTCTCCC
DNA 2: TGGTGGCTACGACGGGATT
B8: AAGCAUG (DNA:RNA)
RNA: B7 RNA with G26A, C27G, U29A, G30U, C31G
DNA 1: CAATCTGAATTCCGGTCTCCC
DNA 2: TGGTGGCTACGACGGGATT
B9: AAGCAUC (DNA:RNA)
RNA: B7 RNA with G26A, C27G, U29A, G30U
DNA 1: CAATCTGAATTCCGGTCTCCC
DNA 2: TGGTGGCTACGACGGGATT
B10: UAGCAUG (DNA:RNA)
RNA: B7 RNA with A25U, G26A, C27G, U29A, G30U, C31G
DNA 1: CAATCTGAATTCCGGTCTCCC
DNA 2: TGGTGGCTACGACGGGATT
B11: UAGCAUA (DNA:RNA)
RNA: B7 RNA with A25U, G26A, C27G, U29A, G30U, C31A
DNA 1: CAATCTGAATTCCGGTCTCCC
DNA 2: TGGTGGCTACGACGGGATT
B12: AAGCAUA (DNA:RNA)
RNA: B7 RNA with G26A, C27G, U29A, G30U, C31A
DNA 1: CAATCTGAATTCCGGTCTCCC
DNA 2: TGGTGGCTACGACGGGATT
B13: AGCAUGC (DNA:RNA)
RNA: B7 RNA with C28A
DNA 1: CAATCTGAATTCCGGTCTCCC
DNA 2: TGGTGGCTACGACGGGATT
B14: AGAAUGC (DNA:RNA)
RNA: B7 RNA with C27A, C28A
DNA 1: CAATCTGAATTCCGGTCTCCC
DNA 2: TGGTGGCTACGACGGGATT
B15: GGUGGAA (DNA:RNA)
RNA: B7 RNA with A25G, C27U, C28G, U29G, G30A, C31A
DNA 1: CAATCTGAATTCCGGTCTCCC
DNA 2: TGGTGGCTACGACGGGATT
B16: UGGCGAC (DNA:RNA)
RNA: B7 RNA with A25U, C27G, U29G, G30A
DNA 1: CAATCTGAATTCCGGTCTCCC
DNA 2: TGGTGGCTACGACGGGATT
B17: CCGGGGC (DNA:RNA)
RNA: B7 RNA with A25C, G26C, C27G, C28G, U29G
DNA 1: CAATCTGAATTCCGGTCTCCC
DNA 2: TGGTGGCTACGACGGGATT
B18: ACUCUUG (DNA:RNA)
RNA: B7 RNA with G26C, C27U, G30U, C31G
DNA 1: CAATCTGAATTCCGGTCTCCC
DNA 2: TGGTGGCTACGACGGGATT
B19: GAGUGCG (DNA:RNA)
RNA: B1 RNA with C26A, A27G, A28U, A29G, U31G
DNA 1: CAATCTGAATTCCGGTCTCCC
DNA 2: TGGTGGCTACGACGGGATT
B20: UGCCUUA (DNA:RNA)
RNA: B7 RNA with A25U, G30U, C31A
DNA 1: CAATCTGAATTCCGGTCTCCC
DNA 2: TGGTGGCTACGACGGGATT
B21: UUUUCUC (DNA:RNA)
RNA: B7 RNA with A25U, G26U, C27U, C28U, U29C, G30U
DNA 1: CAATCTGAATTCCGGTCTCCC
DNA 2: TGGTGGCTACGACGGGATT
B22: UUGUCUC (DNA:RNA)
RNA: B7 RNA with A25U, G26U, C27G, C28U, U29C, G30U
DNA 1: CAATCTGAATTCCGGTCTCCC
DNA 2: TGGTGGCTACGACGGGATT
B23: UUCAGGC (DNA:RNA)
RNA: B7 RNA with A25U, G26U, C28A, U29G
DNA 1: CAATCTGAATTCCGGTCTCCC
DNA 2: TGGTGGCTACGACGGGATT
B24: AGCAUGG (DNA:RNA)
RNA: B7 RNA with C28A, C31G
DNA 1: CAATCTGAATTCCGGTCTCCC
DNA 2: TGGTGGCTACGACGGGATT
B25: CAGCAUG (DNA:RNA)
RNA: B7 RNA with A25C, G26A, C27G, U29A, G30U, C31G
DNA 1: CAATCTGAATTCCGGTCTCCC
DNA 2: TGGTGGCTACGACGGGATT
B26: AGCAUUG (DNA:RNA)
RNA: B7 RNA with C28A, G30U, C31G
DNA 1: CAATCTGAATTCCGGTCTCCC
DNA 2: TGGTGGCTACGACGGGATT
B27: AGCCAUG (DNA:RNA)
RNA: B7 RNA with U29A, G30U, C31G
DNA 1: CAATCTGAATTCCGGTCTCCC
DNA 2: TGGTGGCTACGACGGGATT
B28: AUGCUUG (DNA:RNA)
RNA: B7 RNA with G26U, C27G, G30U, C31G
DNA 1: CAATCTGAATTCCGGTCTCCC
DNA 2: TGGTGGCTACGACGGGATT
B29: CAGCAUA (DNA:RNA)
RNA: B7 RNA with A25C, G26A, C27G, U29A, G30U, C31A
DNA 1: CAATCTGAATTCCGGTCTCCC
DNA 2: TGGTGGCTACGACGGGATT
B30: AUGCUGC (DNA:RNA)
RNA: B7 RNA with G26U, C27G
DNA 1: CAATCTGAATTCCGGTCTCCC
DNA 2: TGGTGGCTACGACGGGATT
B31: AGCAUGU (DNA:RNA)
RNA: B7 RNA with C28A, C31U
DNA 1: CAATCTGAATTCCGGTCTCCC
DNA 2: TGGTGGCTACGACGGGATT
B32: ACCAUGG (DNA:RNA)
RNA: B7 RNA with G26C, C28A, C31G
DNA 1: CAATCTGAATTCCGGTCTCCC
DNA 2: TGGTGGCTACGACGGGATT
B33: ACCAUGC (DNA:RNA)
RNA: B7 RNA with G26C, C28A
DNA 1: CAATCTGAATTCCGGTCTCCC
DNA 2: TGGTGGCTACGACGGGATT
B34: ACCAUGU (DNA:RNA)
RNA: B7 RNA with G26C, C28A, C31U
DNA 1: CAATCTGAATTCCGGTCTCCC
DNA 2: TGGTGGCTACGACGGGATT
B35: CAGCAUC (DNA:RNA)
RNA: B7 RNA with A25C, G26A, C27G, U29A, G30U
DNA 1: CAATCTGAATTCCGGTCTCCC
DNA 2: TGGTGGCTACGACGGGATT

What follows are binders tested against T1, RBFOX1 RRM (assay: EMSA; HiTS-Eq, 1 nM pool, 10 min; buffer printed only for the single-RNA assays: 10 mM Tris pH 7.5, 150 mM NaCl, 3.4 mM EDTA, 0.001% NP-40, 30 C). Conditions: tags: His6 N-terminal (pET28a); label: 5' 32P.
Method in brief: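 These values rest on relative association constants, computed from read-count changes of each RNA species versus the control reaction and normalised to the cognate motif. Reads came from free RNA recovered by 8% native PAGE after purified RbFox RRM (wild type or mutant) at increasing concentrations was equilibrated for 10 min in 50 µL with 1 nM of a 5′-radiolabelled pool with 7 randomized nucleotides and DNA-annealed flanks.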

Row | Binder | binding signal
1 | B1 | 0.00432 KA relative to UGCAUGU
2 | B2 | 0.0079 KA relative to UGCAUGU
3 | B3 | 0.0049 KA relative to UGCAUGU
4 | B4 | 0.00471 KA relative to UGCAUGU
5 | B5 | 0.35 KA relative to UGCAUGU
6 | B6 | 0.0216 KA relative to UGCAUGU
7 | B7 | 0.0203 KA relative to UGCAUGU
8 | B8 | 0.674 KA relative to UGCAUGU
9 | B9 | 0.0137 KA relative to UGCAUGU
10 | B10 | 0.795 KA relative to UGCAUGU
11 | B11 | 0.011 KA relative to UGCAUGU
12 | B12 | 0.00459 KA relative to UGCAUGU
13 | B13 | 0.888 KA relative to UGCAUGU
14 | B14 | 0.022 KA relative to UGCAUGU
15 | B15 | 0.00994 KA relative to UGCAUGU
16 | B16 | 0.00695 KA relative to UGCAUGU
17 | B17 | 0.0147 KA relative to UGCAUGU
18 | B18 | 0.0078 KA relative to UGCAUGU

Row | Binder | binding signal
19 | B19 | 0.0156 KA relative to UGCAUGU
20 | B20 | 0.00671 KA relative to UGCAUGU
21 | B21 | 0.0162 KA relative to UGCAUGU
22 | B22 | 0.0203 KA relative to UGCAUGU
23 | B23 | 0.0127 KA relative to UGCAUGU
24 | B24 | 0.347 KA relative to UGCAUGU
25 | B25 | 0.665 KA relative to UGCAUGU
26 | B26 | 0.0104 KA relative to UGCAUGU
27 | B27 | 0.0102 KA relative to UGCAUGU
28 | B28 | 0.0339 KA relative to UGCAUGU
29 | B29 | 0.00331 KA relative to UGCAUGU
30 | B30 | 0.00746 KA relative to UGCAUGU
31 | B31 | 0.738 KA relative to UGCAUGU
32 | B32 | 0.00726 KA relative to UGCAUGU
33 | B33 | 0.00513 KA relative to UGCAUGU
34 | B34 | 0.00472 KA relative to UGCAUGU
35 | B35 | 0.0124 KA relative to UGCAUGU
